The record followed here is PubChem BioAssay.

Each structure is given as a SMILES string. Active and inactive are the calls of the source.

Assay [1] deals with PRMT1 (protein arginine N-methyltransferase 1). Put plainly: PRMT1 binders on small-molecule microarrays, primary screen, biochemical, small-molecule microarray, 635 nm fluorescence (AID 1088).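 Also: binding of Prmt1 protein to compounds spotted on small-molecule microarray slides.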 The following applies: small-molecule microarray binding, higher = more signal.
Assay [2] in a line: yeast growth modulation, basal conditions, primary screen, YJM789 clinical isolate, OD600, 24 h (AID 1089).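 Also: growth of clinical yeast isolate S. cerevisiae YJM 789 seeded 1000 cells per well; test concentration not given here.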 The following applies: S. cerevisiae YJM789 growth, higher = more signal, called active from +8 up or from −8 down.
Assay [3] in a line: fission yeast growth modulation, primary screen, strain 972, OD600, 24 h, no modulator (AID 1090).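 Also: basal condition with compound alone and no growth modifier present; test concentration not given here.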 The following applies: S. pombe 972 growth, higher = more signal, called active from +8 up or from −8 down.
Assay [4] can be described thus: S. cerevisiae growth modulation with rapamycin, primary screen, strain BY4716, OD600, 96 h (AID 1091). Also: test concentration not given here. The following applies: higher = more signal, called active from +8 up or from −8 down.
For assay [5], the target named is Torsin-1A-interacting protein 2 (Homo sapiens) (UniProt Q8NFQ8). Description: LULL1 binders on small-molecule microarray, primary screen, cell lysate, human LULL1 lysate, 635/667 nm fluorescence (AID 1092).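 Also: probe is lysate of COS7 cells overexpressing human LULL1; score merges per-feature 667 nm fluorescence with signal-to-noise.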 The note with it: hLULL1 lysate binding, 635 nm fluorescence, higher = more signal.
Assay [6] is described as follows: E. coli growth modulation, two-sided OD650, primary screen, E. coli filamentation project, strain DRC41, 24 h (AID 1093).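 Also: MC1000 strain lacking acrAB efflux and sulA so SOS filamentation is blocked; test concentration not given here.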 The following applies: OD650, 24 h, higher = more signal, called active from +8 up or from −8 down.
The nature of assay [7]: small-molecule microarray binders of probe aLefty2, primary screen, biochemical, biotinylated probe, 635/667 nm fluorescence (AID 1094).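 Also: score merges spot fluorescence near 667 nm with spot signal-to-noise ratio.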 The note with it: higher = more signal.
Assay [8] relates to Noggin (protein binding on small-molecule microarray). Description: Noggin binders on small-molecule microarray, primary screen, biochemical, 635/667 nm fluorescence (AID 1095).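 Also: score merges 667 nm feature fluorescence with signal to noise over triplicate slides.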 The following applies: 635 nm fluorescence, higher = more signal.
The target of assay [9] is Neurogenic locus notch homolog protein 3 (Homo sapiens) (UniProt Q9UM47). Description: NOTCH3 binders on small-molecule microarray, primary screen, biochemical, 635/667 nm fluorescence (AID 1096). The note with it: NOTCH3 binding, 635 nm fluorescence, higher = more signal.
Assay [10] can be described thus: small-molecule microarray binders of probe aEGFR, primary screen, biochemical, biotinylated probe, 635/667 nm fluorescence (AID 1097).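 Also: probe is a biotinylated anti-EGFR antibody binding compounds printed on slides; score combines fluorescence near 667 nm and signal to noise of each spot.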 The following applies: higher = more signal.
Assay [11] concerns Plasmodium falciparum Sir2 (PF13_0152, Sir2A). Description: pfSir2 binders on small-molecule microarrays, primary screen, biochemical, small-molecule microarray, 635 nm fluorescence (AID 1098).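 Also: score merges spot fluorescence intensity with its signal-to-noise ratio.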 The note with it: small-molecule microarray binding, fluorescence 635 nm; higher = more signal.
Assay [12] is described as follows: small-molecule microarray binders of probe aDKK1, primary screen, biochemical, biotinylated probe, 635/667 nm fluorescence (AID 1099).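 Also: score merges 667nm spot fluorescence with signal to noise across triplicate slides; reference of the scale not given here.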 The following applies: higher = more signal.
A short description of assay [13]: small-molecule microarray binders of probe aCHRDL2, primary screen, biochemical, biotinylated probe, 635/667 nm fluorescence (AID 1100). The following applies: higher = more signal.
Assay [14] can be described thus: splicing luciferase reporter signal modulators, primary screen, spliceosome inhibition project, cell-based, HEK293, splice +/- reporter (AID 1101).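 Also: HEK293 cells carrying a splicing-competent luciferase reporter gene; test concentration not given here.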 The following applies: luminescence, 24 h, higher = more signal, called active from +8 up or from −8 down.
For assay [15], the target named is Fibroblast growth factor 10 (Homo sapiens) (UniProt O15520). Description: FGF10 binders on small-molecule microarrays, primary screen, biochemical, small-molecule microarray, 635 nm fluorescence (AID 1102). The following applies: FGF10 binding, fluorescence 635 nm, higher = more signal.
The subject of assay [16] is glycogen synthase kinase-3 (GSK3A per assay name; protocol says GSK3B). Put plainly: GSK3 binders on small-molecule microarrays, primary screen, biochemical, small-molecule microarray, 635 nm fluorescence, GSK3A (AID 1103). Also: the record names both GSK3A and GSK3B. The following applies: small-molecule microarray binding, fluorescence 635 nm; higher = more signal.
In assay [17] the target is Epidermal growth factor receptor (Homo sapiens) (UniProt P00533). Description: EGFR binders on small-molecule microarrays, primary screen, biochemical, small-molecule microarray, 635 nm fluorescence (AID 1104).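 Also: score merges 667 nm emission intensity with spot signal to noise over triplicate slides.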 The note with it: EGFR binding, higher = more signal.
The target of assay [18] is Follistatin-related protein 3 (Homo sapiens) (UniProt O95633). Put plainly: FSTL3 binders on small-molecule microarrays, primary screen, biochemical, small-molecule microarray, 635 nm fluorescence (AID 1105).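 Also: score merges emission near 667 nm and signal to noise per printed spot across three slides.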 The note with it: FSTL3 binding, higher = more signal.
For assay [19], the target named is Dickkopf-related protein 1 (Homo sapiens) (UniProt O94907). Put plainly: DKK1 binders on small-molecule microarrays, primary screen, biochemical, small-molecule microarray, 635 nm fluorescence scan (AID 1106).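 Also: score merges emission near 667 nm with signal to noise over three replicate slides.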 The note with it: DKK1 binding, higher = more signal.
Assay [20] has as its system Inhibin beta A chain (activin A). Description: INHBA (activin A) binders on microarrays, primary screen, biochemical, small-molecule microarray, 635 nm fluorescence scan (AID 1107).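 Also: mouse activin A protein probed at 4.33 µg/mL on printed slides; score merges bound-protein fluorescence near 667 nm with spot signal-to-noise.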 The following applies: small-molecule microarray binding, higher = more signal.

Dickkopf-related protein 1 (Homo sapiens), sequence (O94907 whole entry, looked up): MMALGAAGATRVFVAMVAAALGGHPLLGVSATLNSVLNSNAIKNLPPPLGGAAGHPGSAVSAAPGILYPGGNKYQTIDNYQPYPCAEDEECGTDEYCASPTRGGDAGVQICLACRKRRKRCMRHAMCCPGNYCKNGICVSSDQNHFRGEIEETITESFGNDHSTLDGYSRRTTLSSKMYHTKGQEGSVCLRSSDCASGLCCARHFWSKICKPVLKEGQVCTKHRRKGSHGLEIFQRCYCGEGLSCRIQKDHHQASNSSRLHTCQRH
Fibroblast growth factor 10 (Homo sapiens), sequence (O15520 whole entry, looked up): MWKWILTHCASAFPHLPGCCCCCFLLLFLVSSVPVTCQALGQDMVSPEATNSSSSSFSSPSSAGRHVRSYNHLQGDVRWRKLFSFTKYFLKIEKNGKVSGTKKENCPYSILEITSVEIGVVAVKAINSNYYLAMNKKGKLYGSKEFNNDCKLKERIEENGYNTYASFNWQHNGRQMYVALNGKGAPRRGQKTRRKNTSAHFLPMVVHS
Epidermal growth factor receptor (Homo sapiens), sequence (P00533 whole entry, looked up): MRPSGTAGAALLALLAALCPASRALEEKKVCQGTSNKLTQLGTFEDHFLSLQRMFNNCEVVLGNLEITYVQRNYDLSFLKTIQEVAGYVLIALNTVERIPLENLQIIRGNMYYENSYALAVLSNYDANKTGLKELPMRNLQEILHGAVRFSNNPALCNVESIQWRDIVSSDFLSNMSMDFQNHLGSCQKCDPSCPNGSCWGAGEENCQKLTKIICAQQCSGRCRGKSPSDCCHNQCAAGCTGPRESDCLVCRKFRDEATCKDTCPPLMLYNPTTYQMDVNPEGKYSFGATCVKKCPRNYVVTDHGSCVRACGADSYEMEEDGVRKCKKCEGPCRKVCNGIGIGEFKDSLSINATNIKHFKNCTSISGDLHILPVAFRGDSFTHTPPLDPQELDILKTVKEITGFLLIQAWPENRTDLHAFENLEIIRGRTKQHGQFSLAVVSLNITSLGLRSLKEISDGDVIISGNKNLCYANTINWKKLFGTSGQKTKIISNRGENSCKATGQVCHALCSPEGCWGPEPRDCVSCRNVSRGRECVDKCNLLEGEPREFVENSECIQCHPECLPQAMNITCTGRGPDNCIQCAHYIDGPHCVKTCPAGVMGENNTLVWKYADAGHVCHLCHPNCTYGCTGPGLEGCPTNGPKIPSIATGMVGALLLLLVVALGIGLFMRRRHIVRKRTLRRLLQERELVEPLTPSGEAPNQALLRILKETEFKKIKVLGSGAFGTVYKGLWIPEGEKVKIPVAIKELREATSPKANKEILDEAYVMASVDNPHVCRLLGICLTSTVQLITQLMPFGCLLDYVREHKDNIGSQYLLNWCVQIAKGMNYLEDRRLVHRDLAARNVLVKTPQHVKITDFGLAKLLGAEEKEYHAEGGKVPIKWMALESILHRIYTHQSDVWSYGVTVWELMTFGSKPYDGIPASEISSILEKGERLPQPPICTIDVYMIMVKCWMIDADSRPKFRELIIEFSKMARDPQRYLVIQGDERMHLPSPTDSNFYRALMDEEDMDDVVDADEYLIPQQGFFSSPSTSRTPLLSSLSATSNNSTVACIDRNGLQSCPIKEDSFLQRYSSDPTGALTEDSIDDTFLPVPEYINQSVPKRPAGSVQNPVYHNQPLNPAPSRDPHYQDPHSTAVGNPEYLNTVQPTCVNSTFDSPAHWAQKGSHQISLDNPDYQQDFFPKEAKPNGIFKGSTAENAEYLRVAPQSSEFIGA
Torsin-1A-interacting protein 2 (Homo sapiens), sequence (Q8NFQ8 whole entry, looked up): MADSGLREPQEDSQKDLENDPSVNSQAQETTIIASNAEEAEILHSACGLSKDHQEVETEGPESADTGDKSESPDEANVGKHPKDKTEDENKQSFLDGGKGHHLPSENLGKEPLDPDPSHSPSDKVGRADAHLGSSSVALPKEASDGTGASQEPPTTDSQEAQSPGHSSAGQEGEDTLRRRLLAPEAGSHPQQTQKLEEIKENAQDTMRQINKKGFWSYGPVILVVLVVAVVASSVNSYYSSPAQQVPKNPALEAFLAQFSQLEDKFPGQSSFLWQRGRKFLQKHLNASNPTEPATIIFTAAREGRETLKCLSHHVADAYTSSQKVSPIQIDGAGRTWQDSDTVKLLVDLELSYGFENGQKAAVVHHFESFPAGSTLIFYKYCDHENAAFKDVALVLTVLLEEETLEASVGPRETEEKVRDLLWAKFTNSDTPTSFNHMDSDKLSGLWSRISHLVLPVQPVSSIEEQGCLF
Follistatin-related protein 3 (Homo sapiens), sequence (O95633 whole entry, looked up): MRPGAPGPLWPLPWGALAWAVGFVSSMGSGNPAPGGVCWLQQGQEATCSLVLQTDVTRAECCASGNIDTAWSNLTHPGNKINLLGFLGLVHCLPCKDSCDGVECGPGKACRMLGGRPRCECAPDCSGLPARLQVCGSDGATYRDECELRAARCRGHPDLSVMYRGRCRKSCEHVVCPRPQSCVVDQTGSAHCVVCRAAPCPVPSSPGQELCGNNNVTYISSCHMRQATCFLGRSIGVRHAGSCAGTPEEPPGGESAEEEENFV
Neurogenic locus notch homolog protein 3 (Homo sapiens), sequence (Q9UM47 whole entry, looked up): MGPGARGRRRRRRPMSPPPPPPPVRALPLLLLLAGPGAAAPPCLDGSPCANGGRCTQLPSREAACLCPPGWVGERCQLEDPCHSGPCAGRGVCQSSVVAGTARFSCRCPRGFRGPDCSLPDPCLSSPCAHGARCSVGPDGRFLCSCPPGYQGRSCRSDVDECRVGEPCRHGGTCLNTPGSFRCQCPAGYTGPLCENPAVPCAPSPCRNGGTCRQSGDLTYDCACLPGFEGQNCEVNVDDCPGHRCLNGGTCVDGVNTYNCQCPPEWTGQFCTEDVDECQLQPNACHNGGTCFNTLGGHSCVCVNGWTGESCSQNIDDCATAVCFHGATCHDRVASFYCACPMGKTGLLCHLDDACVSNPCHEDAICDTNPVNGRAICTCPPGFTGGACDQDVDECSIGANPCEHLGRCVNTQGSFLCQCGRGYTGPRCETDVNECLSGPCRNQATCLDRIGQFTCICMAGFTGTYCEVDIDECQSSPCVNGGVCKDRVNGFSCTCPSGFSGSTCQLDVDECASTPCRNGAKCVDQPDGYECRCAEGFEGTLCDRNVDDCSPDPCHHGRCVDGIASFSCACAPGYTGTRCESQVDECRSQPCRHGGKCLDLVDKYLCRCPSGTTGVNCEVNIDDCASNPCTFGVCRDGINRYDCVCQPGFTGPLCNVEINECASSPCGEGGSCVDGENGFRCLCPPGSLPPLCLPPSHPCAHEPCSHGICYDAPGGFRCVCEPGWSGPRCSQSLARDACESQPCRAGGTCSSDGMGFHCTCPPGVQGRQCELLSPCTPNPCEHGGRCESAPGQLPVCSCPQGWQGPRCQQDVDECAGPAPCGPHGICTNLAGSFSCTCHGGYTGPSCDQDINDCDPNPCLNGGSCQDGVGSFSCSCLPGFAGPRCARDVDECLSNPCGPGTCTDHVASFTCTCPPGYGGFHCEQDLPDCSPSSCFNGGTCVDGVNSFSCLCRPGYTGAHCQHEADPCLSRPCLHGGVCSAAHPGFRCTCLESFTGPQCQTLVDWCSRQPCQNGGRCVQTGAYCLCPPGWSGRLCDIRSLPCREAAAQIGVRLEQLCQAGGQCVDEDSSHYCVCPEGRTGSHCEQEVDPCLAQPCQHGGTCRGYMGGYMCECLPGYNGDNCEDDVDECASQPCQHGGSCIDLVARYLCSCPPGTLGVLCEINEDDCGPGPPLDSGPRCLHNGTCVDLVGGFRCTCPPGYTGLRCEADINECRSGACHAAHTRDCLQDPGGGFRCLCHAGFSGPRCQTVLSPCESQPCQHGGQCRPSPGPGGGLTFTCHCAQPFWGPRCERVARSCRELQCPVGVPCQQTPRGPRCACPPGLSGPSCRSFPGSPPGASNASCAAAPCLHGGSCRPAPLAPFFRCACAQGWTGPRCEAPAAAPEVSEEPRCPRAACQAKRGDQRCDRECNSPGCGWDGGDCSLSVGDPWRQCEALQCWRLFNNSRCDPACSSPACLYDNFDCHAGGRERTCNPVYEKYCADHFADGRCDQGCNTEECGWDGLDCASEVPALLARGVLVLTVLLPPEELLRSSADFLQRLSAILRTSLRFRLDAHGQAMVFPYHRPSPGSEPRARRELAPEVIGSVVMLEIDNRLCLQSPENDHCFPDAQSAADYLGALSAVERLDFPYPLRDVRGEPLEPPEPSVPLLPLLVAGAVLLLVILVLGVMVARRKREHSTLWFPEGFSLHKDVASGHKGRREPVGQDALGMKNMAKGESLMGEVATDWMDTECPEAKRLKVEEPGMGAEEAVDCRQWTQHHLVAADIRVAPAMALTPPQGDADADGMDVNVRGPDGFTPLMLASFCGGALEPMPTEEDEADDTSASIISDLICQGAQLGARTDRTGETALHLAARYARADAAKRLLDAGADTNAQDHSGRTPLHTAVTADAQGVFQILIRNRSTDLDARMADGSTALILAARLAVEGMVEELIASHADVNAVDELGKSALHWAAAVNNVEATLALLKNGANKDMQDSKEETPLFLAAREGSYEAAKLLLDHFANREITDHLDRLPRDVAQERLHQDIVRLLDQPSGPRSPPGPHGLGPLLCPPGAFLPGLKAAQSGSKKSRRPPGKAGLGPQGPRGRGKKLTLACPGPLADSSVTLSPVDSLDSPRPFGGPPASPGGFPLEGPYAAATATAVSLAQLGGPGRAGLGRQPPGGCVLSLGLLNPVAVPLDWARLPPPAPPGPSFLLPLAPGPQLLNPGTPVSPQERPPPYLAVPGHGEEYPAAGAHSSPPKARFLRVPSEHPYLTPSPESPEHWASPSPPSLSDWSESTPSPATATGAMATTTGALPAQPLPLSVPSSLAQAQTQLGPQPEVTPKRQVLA

As for `COc1ccc(C(=O)Nc2ccc(CN3C(=O)[C@]4(O[C@H](CCn5cc(CCO)nn5)[C@@H]([Si](C)(C)c5ccc(OC)cc5)[C@@H]4C)c4ccccc43)cc2)cc1`, the composite z-score in [1] was determined as 1.56; in assay [5], 0.961; in assay [7], 0.201; in [8], 1.65; in [9], 1.08; in [10] it was 0.14. In addition, the composite z-score in [11] is 0.814; in assay [12] it was 0.3; in [13], 0.589; in [15] it was 0.898; in assay [16], 1.03; in [17], 0.958. Further, the composite z-score in [18] was -0.106; in assay [19], -0.0456; in assay [20] it was 1.11. For the same compound, the z-score in [2] was 1.42 (inactive); in assay [3], -7.78 (inactive); in assay [4], 1.13 (inactive); in assay [6], 1.07 (inactive); in assay [14] it was 5.66 (inactive).

With `CCCC/C=C/[C@H]([C@@H](O)Cc1ccccc1)N(CC#Cc1ccccc1)Cc1ccccc1Br`, the composite z-score is -0.439 in assay [1]; -0.0817 in assay [5]; 0.0735 in assay [7]; -2.07 in [8]; -1.4 in assay [9]; -0.428 in assay [10]. For the same compound, the composite z-score was -0.488 in [11]; 0.113 in [12]; 1.26 in [13]; -1.47 in assay [15]; -0.749 in assay [16]; -1.77 in [17]. Besides, the results for the composite z-score in [18], in assay [19] and in assay [20] were -1.55, -2.53 and 0.109, respectively. Also, the z-score in assay [2] was 0.933 (inactive); in [3] it was -0.972 (inactive); in assay [4] it was 0.0956 (inactive); in assay [6], 2.92 (inactive); in assay [14] it was -0.669 (inactive).

Turning to `CC(C)N1CC=CC23O[C@@H]4/C=C\CCCOC(=O)C4[C@H]2C(=O)N(CCCCCO)[C@@H]3C1=O` (stereo not given in full), the composite z-score is -2.15 in [1]; -0.467 in assay [5]; -0.208 in [7]; -1.65 in assay [8]; -1.89 in assay [9]; -0.364 in assay [10]. For the same compound, the composite z-score was 0.21 in assay [11]; -0.195 in assay [12]; 0.632 in assay [13]; -0.655 in [15]; -1.42 in assay [16]; -1.97 in assay [17]. For the same compound, the composite z-score is -1.04 in assay [18], -1.09 in assay [19] and 0.213 in assay [20]. The z-score in [2] was -0.927 (inactive); in assay [3], -1.16 (inactive); in assay [4] it was -0.693 (inactive); in assay [6], 1.67 (inactive); in [14], 0.0946 (inactive).

In the case of `O=C(NCc1ccccc1)[C@@]1(Cc2ccccc2)COC(c2ccc(OCCCO)cc2)=N1`, the composite z-score was 1.41 in assay [1]; 3.11 in [5]; 0.188 in assay [7]; -0.629 in assay [8]; -0.0046 in assay [9]; -0.054 in assay [10]. Besides, the composite z-score in [11] was 0.838; in [12], 0.599; in assay [13], 1.06; in assay [15], 0.117; in assay [16], 0.0562; in [17], -0.705. Besides, the figures for the composite z-score in assay [18], in [19] and in assay [20] were -0.641, -0.715 and 0.578, respectively. In addition, the z-score in [2] was 1.51 (inactive); in [3] it was -1.24 (inactive); in assay [4], 36.4 (active); in assay [6] it was 0.624 (inactive); in assay [14], -0.13 (inactive).

Consider `C=CCc1cccc([C@@H]2[C@@H](C)CC[C@H]3C(=O)N4[C@H](c5cccc(CC=C)c5)[C@@H](C)CC[C@H]4C(=O)N23)c1`, for which the composite z-score in assay [1] is 0.592; in [5] it was 0.785; in [7] it was 0.0163; in assay [8], 0.432; in [9] it was 0.671; in [10], -0.124. The composite z-score in [11] is 0.725; in assay [12], -0.0603; in [13], 0.175; in assay [15], 0.756; in assay [16], 0.365; in [17] it was 0.654. Besides, the results for the composite z-score in [18], in assay [19] and in [20] were 0.831, 0.666 and 1.67, respectively. Further, the z-score in [2] is -0.988 (inactive); in [3] it was 0.0313 (inactive); in [4] it was 6.6 (inactive); in assay [6] it was 0.533 (inactive); in assay [14], -1.34 (inactive).

Regarding `[N-]=[N+]=NCc1ccccc1C[C@]1(C(=O)N2CCCCC2)N=C(c2ccc(OCCCO)cc2)O[C@H]1c1ccccc1CN=[N+]=[N-]`, the composite z-score in assay [1] was 1.55; in [5], 3.35; in assay [7], -0.0041; in assay [8], 0.686; in assay [9] it was 1.14; in assay [10] it was -0.0703. Besides, the composite z-score is 0.751 in assay [11]; 0.518 in [12]; 0.885 in [13]; 0.924 in assay [15]; 0.65 in assay [16]; -0.107 in [17]. For the same compound, the composite z-score is 0.556 in assay [18], -0.531 in [19] and 0.212 in assay [20]. For the same compound, the z-score in assay [2] was 0.551 (inactive); in [3], 0.118 (inactive); in assay [4], 8.36 (active); in assay [6], -0.004 (inactive); in [14] it was 0.324 (inactive).

On to `Cc1ccccc1C(O)C1C=CC2C(=O)N(c3ccccc3)C(=O)C2N1Nc1ccc(C#N)cc1` (stereo not given), for which the composite z-score in assay [1] came to 1.51; in assay [5] it was 2.89; in [7] it was 0.854; in assay [8], 0.247; in assay [9] it was 1.07; in assay [10] it was 0.413. For the same compound, the composite z-score came out at 1.56 in assay [11]; 1.35 in assay [12]; 1.4 in [13]; 1.16 in assay [15]; 1.3 in assay [16]; 0.832 in assay [17]. Moreover, the composite z-score in assay [18] stood at 1.05; in assay [19], 0.311; in [20], 0.958. In addition, the z-score was 0.907 (inactive) in [2]; 1.85 (inactive) in assay [3]; 3.52 (inactive) in assay [4]; 0.478 (inactive) in assay [6]; 0.898 (inactive) in assay [14].

On to `O=C1C[C@@](C(=O)NC2CC2)(c2ccc([N+](=O)[O-])cc2)[C@@H](c2ccc(CO)cc2I)N1CC12CC3CC(CC(C3)C1)C2`, for which the composite z-score in assay [1] is 1.48; in assay [5], 2.96; in assay [7], -0.145; in assay [8] it was 1.32; in assay [9] it was 1.07; in assay [10], -0.198. Further, the composite z-score in assay [11] is 0.841; in assay [12] it was -0.0788; in assay [13] it was -0.52; in assay [15] it was 1.23; in assay [16], 0.968; in [17], 0.282. The composite z-score in assay [18] is 0.991; in assay [19] it was 0.266; in [20] it was -0.22. The z-score in assay [2] is 1.82 (inactive); in assay [3], 1.19 (inactive); in assay [4], 5.3 (inactive); in assay [6], -1.05 (inactive); in [14], -1.11 (inactive).

With `COc1ccc([Si](C)(C)[C@H]2[C@H](CCO)O[C@@]3(C(=O)N(Cc4ccccc4)c4ccc(N5C(=O)c6cccc7cccc5c67)cc43)[C@@H]2C)cc1`, the composite z-score in assay [1] was 0.491; in assay [5] it was 1.12; in assay [7] it was -0.225; in assay [8], -0.453; in assay [9], -0.203; in assay [10] it was -0.218. Further, the composite z-score in assay [11] was 0.0883; in assay [12], 0.153; in [13], 0.633; in assay [15], -0.558; in [16] it was -0.636; in assay [17], -0.835. Moreover, the figures for the composite z-score in assay [18], in [19] and in assay [20] were -0.574, -0.784 and 0.629, respectively. In addition, the z-score in assay [2] was 1.05 (inactive); in [3] it was 1.11 (inactive); in assay [4], 33 (active); in assay [6], 1.97 (inactive); in assay [14], -1.1 (inactive).
